According to PubChem BioAssay (NCATS):
“And” between values parts separate entries of the source, which are not always exact repeats. Equal values may be shown once. Results filed as inconclusive are left out. The source made the active and inactive calls. Unless noted, the call rests on the fitted dose curve; in most records, active means well fitted inhibition curve with a large enough effect; inconclusive means small, poorly fitted or top-dose-only effect; inactive means flat fitted curve, though single readings scatter. Bridge positions count the residues as written; N and C are the ends. Square brackets hold non-standard residues; d marks the D form. Peptide text beside a SMILES is read from it. * marks the point of attachment. Octanoyl(6-Me) = CCC(C)CCCCC(=O)*; Dab = NCC[CH](N)C(=O)O

Assays:
[1] = biological target: Estrogen receptor (Homo sapiens) (UniProt P03372); assay: qHTS assay for small molecule antagonists of estrogen receptor alpha signaling (AID 588513; active means well fitted curve in the direction sought with a large enough effect in the signal ratio, with a control signal flat, not every such curve was filed as active; the % refers to the signal ratio; further: on the % scale 0 is the no-effect control and ±100 the full control effect)
Sequence of Estrogen receptor (Homo sapiens) (P03372 whole entry, looked up): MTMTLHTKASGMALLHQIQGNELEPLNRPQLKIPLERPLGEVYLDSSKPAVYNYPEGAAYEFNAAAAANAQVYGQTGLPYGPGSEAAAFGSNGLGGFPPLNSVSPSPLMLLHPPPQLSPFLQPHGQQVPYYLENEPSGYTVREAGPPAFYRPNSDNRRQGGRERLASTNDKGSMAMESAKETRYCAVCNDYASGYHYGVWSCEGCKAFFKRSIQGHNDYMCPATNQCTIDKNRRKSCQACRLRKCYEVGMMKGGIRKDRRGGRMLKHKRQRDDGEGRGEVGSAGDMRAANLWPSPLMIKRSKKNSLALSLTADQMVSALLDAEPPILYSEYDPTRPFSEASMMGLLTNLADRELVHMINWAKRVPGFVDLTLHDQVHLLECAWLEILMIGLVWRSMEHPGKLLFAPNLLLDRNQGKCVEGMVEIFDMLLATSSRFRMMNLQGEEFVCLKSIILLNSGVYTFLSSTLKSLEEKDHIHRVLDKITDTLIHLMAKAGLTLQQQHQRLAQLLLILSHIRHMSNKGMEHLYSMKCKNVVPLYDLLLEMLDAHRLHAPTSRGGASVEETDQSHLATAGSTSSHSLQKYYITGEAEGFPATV
Method in brief: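 Antagonist-mode qHTS in ER-alpha-UAS-bla HEK 293 cells: compound titration, 0.5nM estradiol for 18 h, CCF4 fluorescence, Hill-derived IC50.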

CP201 = assay: qHTS profiling for inhibitors of Plasmodium falciparum proliferation (AID 504749); further: nearly all actives have a fitted effect of over 60% in size; further: potency means the concentration at half of the fitted maximal effect; details: P. falciparum in erythrocytes, SYBR Green DNA, 72 h; series mostly up to 28.7 µM
Method in brief: (§1)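 SYBR Green fluorescence of parasite DNA, read after lysis and overnight dark incubation, measured growth over 72 h in erythrocyte culture at 0.3% parasitemia and 2.5% hematocrit. Data normalised to DMSO and 0.29 uM artemisinin, with plate-drift correction.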

CP215 = assay: as above; details: P. falciparum in erythrocytes, SYBR Green DNA, 72 h; series mostly up to 28.7 µM
Method in brief: as §1

CP266 = assay: as above; details: P. falciparum in erythrocytes, SYBR Green DNA, 72 h; series mostly up to 28.7 µM
Method in brief: as §1

CP268 = assay: as above; details: P. falciparum in erythrocytes, SYBR Green DNA, 72 h; series mostly up to 28.7 µM
Method in brief: as §1

CP297 = assay: as above; details: P. falciparum in erythrocytes, SYBR Green DNA, 72 h; series mostly up to 28.7 µM
Method in brief: as §1

CP325 = assay: as above; details: P. falciparum in erythrocytes, SYBR Green DNA, 72 h; series mostly up to 28.7 µM
Method in brief: as §1

DIV30 = assay: as above; details: P. falciparum in erythrocytes, SYBR Green DNA, 72 h; series mostly up to 28.7 µM
Method in brief: as §1

[2] = biological target: Ubiquitin carboxyl-terminal hydrolase 1 (Homo sapiens) (UniProt O94782); assay: Inhibitors of USP1/UAF1: Pilot qHTS (AID 504865); further: nearly all actives have a fitted effect of over 35% in size; further: potency means the concentration at half of the fitted maximal effect
Sequence of Ubiquitin carboxyl-terminal hydrolase 1 (Homo sapiens) (O94782 whole entry, looked up): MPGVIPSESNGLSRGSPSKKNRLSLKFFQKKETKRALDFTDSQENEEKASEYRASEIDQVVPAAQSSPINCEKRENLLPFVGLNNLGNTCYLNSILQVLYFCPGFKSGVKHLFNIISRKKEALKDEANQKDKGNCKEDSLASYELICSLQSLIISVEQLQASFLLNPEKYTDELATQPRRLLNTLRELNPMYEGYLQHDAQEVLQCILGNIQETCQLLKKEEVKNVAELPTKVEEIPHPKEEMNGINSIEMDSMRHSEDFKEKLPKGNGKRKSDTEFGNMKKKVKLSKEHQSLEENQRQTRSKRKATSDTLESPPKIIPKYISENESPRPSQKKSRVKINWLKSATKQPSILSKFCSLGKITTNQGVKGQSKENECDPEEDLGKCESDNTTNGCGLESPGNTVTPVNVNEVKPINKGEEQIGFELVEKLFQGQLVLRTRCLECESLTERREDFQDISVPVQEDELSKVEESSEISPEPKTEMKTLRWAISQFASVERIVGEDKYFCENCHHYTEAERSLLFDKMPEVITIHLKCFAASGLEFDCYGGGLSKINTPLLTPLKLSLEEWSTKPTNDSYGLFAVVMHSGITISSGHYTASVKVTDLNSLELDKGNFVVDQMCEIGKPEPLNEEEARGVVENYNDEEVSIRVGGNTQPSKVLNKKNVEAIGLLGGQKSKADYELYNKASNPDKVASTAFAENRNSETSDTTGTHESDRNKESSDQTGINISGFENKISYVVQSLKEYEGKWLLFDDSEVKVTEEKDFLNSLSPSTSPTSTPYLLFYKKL
Method in brief: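 Enzyme-free wells gave the negative control, while test wells held 1nM USP1/UAF1 preincubated with compound for 15 min at room temperature. Ub-Rho at 150nM final started the reaction, and fluorescence at 480/540 nm was recorded kinetically.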

7G8 = assay: qHTS profiling for inhibitors of Plasmodium falciparum proliferation (AID 504749); further: nearly all actives have a fitted effect of over 60% in size; further: potency means the concentration at half of the fitted maximal effect; details: P. falciparum in erythrocytes, SYBR Green DNA, 72 h; series mostly up to 28.7 µM
Method in brief: as §1

C2A = assay: as above; details: P. falciparum in erythrocytes, SYBR Green DNA, 72 h; series mostly up to 28.7 µM
Method in brief: as §1

CP237 = assay: as above; details: P. falciparum in erythrocytes, SYBR Green DNA, 72 h; series mostly up to 28.7 µM
Method in brief: as §1

CP256 = assay: as above; details: P. falciparum in erythrocytes, SYBR Green DNA, 72 h; series mostly up to 28.7 µM
Method in brief: as §1

CP260 = assay: as above; details: P. falciparum in erythrocytes, SYBR Green DNA, 72 h; series mostly up to 28.7 µM
Method in brief: as §1

CP265 = assay: as above; details: P. falciparum in erythrocytes, SYBR Green DNA, 72 h; series mostly up to 28.7 µM
Method in brief: as §1

Dd2 = assay: as above; details: P. falciparum in erythrocytes, SYBR Green DNA, 72 h; series mostly up to 28.7 µM
Method in brief: as §1

JCK = assay: as above; details: P. falciparum in erythrocytes, SYBR Green DNA, 72 h; series mostly up to 28.7 µM
Method in brief: as §1

SC27B = assay: as above; details: P. falciparum in erythrocytes, SYBR Green DNA, 72 h; series mostly up to 28.7 µM
Method in brief: as §1

[3] = qHTS assay for small molecule activators of the nuclear factor-kappa B (NF-kB) signaling pathway (AID 651749; active means well fitted activation curve with a large enough effect in the signal ratio; the % refers to the signal ratio; further: % of control where 0% means no effect); details: NF-kB-bla ME-180 cells, beta-lactamase FRET ratio, 16 h; stronger effect = higher value
Method in brief: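 Activation measured after 16 hr compound treatment at 37C, 5% CO2, of 2,000 ME-180 cells/well stably expressing an NF-kB response element–driven beta-lactamase reporter, via FRET-disruption fluorescence.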

[4] = biological target: Vitamin D3 receptor (Homo sapiens) (UniProt P11473); assay: qHTS assay for small molecule antagonists of vitamin D receptor signaling (AID 588541; calls by dose curve;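 further: receptor activated by calcitriol during compound treatment; on the % scale 0 is the no-effect control and ±100 the full control effect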)
Sequence of Vitamin D3 receptor (Homo sapiens) (P11473 whole entry, looked up): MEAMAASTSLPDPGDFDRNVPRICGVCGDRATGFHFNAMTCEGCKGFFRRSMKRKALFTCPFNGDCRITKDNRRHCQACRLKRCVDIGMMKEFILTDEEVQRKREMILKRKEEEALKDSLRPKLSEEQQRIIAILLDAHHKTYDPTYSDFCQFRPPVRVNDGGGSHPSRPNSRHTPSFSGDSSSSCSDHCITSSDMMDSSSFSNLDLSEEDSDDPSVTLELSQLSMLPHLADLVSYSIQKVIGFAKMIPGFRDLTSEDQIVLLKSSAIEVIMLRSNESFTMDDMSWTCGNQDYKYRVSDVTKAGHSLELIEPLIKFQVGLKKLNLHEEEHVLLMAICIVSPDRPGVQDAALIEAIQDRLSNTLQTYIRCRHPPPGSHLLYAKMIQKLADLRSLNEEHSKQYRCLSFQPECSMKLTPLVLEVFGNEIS
Method in brief: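 Antagonist-mode beta-lactamase reporter assay: HEK293T VDR-UAS-bla cells were exposed to titrated compound alongside 1-alpha,25-dihydroxyvitamin D3 at 3 nM final for 16 h. Values were normalized to the 50 nM agonist control and DMSO basal, with IC50 and efficacy from Hill equation fits.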

O=C1CCc2ccccc2O1
inactive: Potency [1]

Nc1nc(Cl)nc2c1ncn2C1CC(O)C(CO)O1 (stereo unspecified)
inactive: Potency (CP201) | Potency (CP215) | Potency (CP266) | Potency (CP268) | Potency (CP297) | Potency (CP325) | Potency (DIV30)

O=NCc1ccc([N+](=O)[O-])o1
active: Potency (7G8) 8.91 µM
inactive: Potency [2] | Potency (C2A) | Potency (CP201) | Potency (CP237) | Potency (CP256) | Potency (CP260) | Potency (CP265) | Potency (CP266) | Potency (CP325) | Potency (Dd2) | Potency (JCK) | Potency (SC27B)

Cc1cccc(O)c1
inactive: activation [3] -0.103% and -1.79%

CC(=O)O[C@@]12CO[C@@H]1C[C@H](O)[C@@]1(C)C(=O)[C@H](O)C3=C(C)[C@@H](OC(=O)C(O)[C@@H](NC(=O)OC(C)(C)C)c4ccccc4)C[C@@](O)([C@@H](OC(=O)c4ccccc4)[C@H]21)C3(C)C (stereo partly specified)
inactive: Potency [2] | Potency (JCK)
active: Potency (7G8) 0.398 µM | Potency (C2A) 0.0316 µM | Potency (CP215) 0.0675 µM | Potency (CP237) 0.0178 µM | Potency (CP256) 0.0316 µM | Potency (CP260) 0.0251 µM | Potency (CP265) 0.0794 µM | Potency (CP297) 0.0953 µM | Potency (DIV30) 0.0536 µM | Potency (Dd2) 0.01 µM | Potency (SC27B) 0.199 µM

CCC(C)CCCCC(=O)NC(CCN)C(=O)NC(C(=O)NC(CCN)C(=O)NC1CCNC(=O)C(C(C)O)NC(=O)C(CCN)NC(=O)C(CCN)NC(=O)C(CC(C)C)NC(=O)C(Cc2ccccc2)NC(=O)C(CCN)NC1=O)C(C)O (stereo unspecified) ({Octanoyl(6-Me)}-[Dab]T[Dab][Dab][Dab]FL[Dab][Dab]T; lactam 4-C; configuration not given here)
inactive: Potency (7G8) | Potency (C2A) | Potency (CP201) | Potency (CP215) | Potency (CP237) | Potency (CP256) | Potency (CP260) | Potency (CP266) | Potency (CP268) | Potency (CP297) | Potency (CP325) | Potency (DIV30) | Potency (Dd2) | Potency (JCK) | Potency (SC27B)
active: Potency [2] 50.1 µM

Cc1cc(CC(C)CC(C)(C)C)n(O)c(=O)c1 (stereo unspecified)
active: Potency (7G8) 2.82 µM | Potency (C2A) 2.51 µM | Potency (CP201) 4.78 µM | Potency (CP215) 2.13 µM | Potency (CP237) 2.82 µM | Potency (CP256) 1.26 µM | Potency (CP260) 3.16 µM | Potency (CP265) 2.82 µM | Potency (CP266) 3.79 µM | Potency (CP268) 2.69 µM | Potency (CP297) 1.69 µM | Potency (CP325) 2.39 µM | Potency (DIV30) 3.79 µM | Potency (Dd2) 7.94 µM | Potency (JCK) 11.2 µM | Potency (SC27B) 2.82 µM

O=S(=O)(O)c1ccccc1
inactive: outcome [4] | activation [3] 0.223%

CCN1/C(=C/C=C/C=C/c2sc3ccccc3[n+]2CC)Sc2ccccc21
active: Potency [2] 22.4 µM | Potency (7G8) 0.891 µM | Potency (C2A) 3.55 µM | Potency (CP201) 12 µM | Potency (CP215) 6.75 µM | Potency (CP237) 1.58 µM | Potency (CP256) 4.47 µM | Potency (CP260) 0.631 µM | Potency (CP265) 5.01 µM | Potency (CP266) 9.53 µM | Potency (CP268) 12 µM | Potency (CP297) 12 µM | Potency (DIV30) 12 µM | Potency (Dd2) 2.24 µM | Potency (JCK) 11.2 µM | Potency (SC27B) 6.31 µM

O[C@@H]([C@H](O)[C@@H](O)CBr)[C@@H](O)CBr
inactive: Potency [1] | outcome [4]

CCC(=O)O[C@@H](OP(=O)(CCCCc1ccccc1)CC(=O)N1C[C@H](C2CCCCC2)C[C@H]1C(=O)O)C(C)C (stereo partly specified)
active: Potency (7G8) 12.6 µM
inactive: Potency [2] | Potency (C2A) | Potency (CP201) | Potency (CP215) | Potency (CP237) | Potency (CP256) | Potency (CP260) | Potency (CP265) | Potency (CP266) | Potency (CP268) | Potency (CP297) | Potency (CP325) | Potency (DIV30) | Potency (Dd2) | Potency (JCK) | Potency (SC27B)

CC1(C)S[C@@H]2[C@H](NC(=O)COc3ccccc3)C(=O)N2[C@H]1C(=O)O
inactive: Potency [2] | outcome [4] | activation [3] -1.54% | Potency (7G8) | Potency (C2A) | Potency (CP201) | Potency (CP215) | Potency (CP237) | Potency (CP256) | Potency (CP260) | Potency (CP265) | Potency (CP266) | Potency (CP268) | Potency (CP297) | Potency (CP325) | Potency (DIV30) | Potency (Dd2) | Potency (JCK) | Potency (SC27B)

CC1CCC(C(C)C)C(OC(=O)c2ccccc2O)C1 (stereo unspecified)
inactive: Potency [2] | Potency (7G8) | Potency (C2A) | Potency (CP201) | Potency (CP215) | Potency (CP237) | Potency (CP256) | Potency (CP260) | Potency (CP265) | Potency (CP266) | Potency (CP268) | Potency (CP297) | Potency (CP325) | Potency (DIV30) | Potency (Dd2) | Potency (JCK) | Potency (SC27B)

O=C(O)c1ccccc1C(c1ccc(O)cc1)c1ccc(O)cc1
inactive: Potency [1] | activation [3] -1.81% and -6.43%

c1ccc2scnc2c1
inactive: Potency [1] | outcome [4] | activation [3] -1.1%

Cc1c(N=C=O)cccc1N=C=O
inactive: Potency [1] | outcome [4] | activation [3] -0.751% and -0.0469%

Cc1ccccc1C
inactive: Potency [1] | outcome [4] | activation [3] -0.0827% and -0.301%

Nc1ccc(S(=O)(=O)O)cc1
inactive: Potency [1] | outcome [4] | activation [3] -0.239% and 0.0399%

COC(=O)CCCCC(=O)OC
inactive: Potency [1] | outcome [4]

COc1cc(/C=C/C(=O)N2CCC=CC2=O)cc(OC)c1OC
inactive: Potency [2]

CO[C@@H]1[C@@H](OC2OC(C)C(OC3CC(C)(O)C(OC(=O)CC(C)C)C(C)O3)C(N(C)C)C2O)[C@@H](CC=O)C[C@@H](C)C(=O)/C=C\C2O[C@H]2C[C@@H](C)OC(=O)C[C@H]1OC(C)=O (stereo partly specified)
inactive: Potency [2] | Potency (JCK)
active: Potency (7G8) 8.91 µM | Potency (C2A) 10 µM | Potency (CP237) 10 µM | Potency (CP256) 5.01 µM | Potency (CP260) 7.94 µM | Potency (CP265) 11.2 µM | Potency (CP268) 8.49 µM | Potency (CP325) 2.69 µM | Potency (Dd2) 0.891 µM | Potency (SC27B) 10 µM

O=C(O)c1ccc(O)cc1O
inactive: outcome [4] | activation [3] 0.834% and -0.343%
